PfHsp90 set2: growth inhibition of PfHsp90-expressing yeast, primary screen, antimalarial PfHsp90 inhibitor project, S. cerevisiae, BacTiter-Glo luminescence, single point, set 2; BacTiter-Glo ATP, 48 h; yeast lacking PDR1 and PDR3 efflux regulators; inhibition, % at 9.4 µM; 310,000 tested, 0.32% active; AID 504621, 2011;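 active = every replicate shows inhibition above about 80%, whatever the replicate mean, limit read from the data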
tim10-1 inh: growth inhibitors of tim10-1 mutant yeast, primary screen, luminescence, uHTS. AID 463190, 2010. S. cerevisiae tim10-1 ts strain growth, BacTiter-Glo, 24 h. 330,000 tested, 2.2% active. inhibition, % at 20 µM;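 active = inhibition of at least 40%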;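 note: mutant grown at 25 °C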
SKKanGAS inh: S. pyogenes SKKanGAS growth inhibitors in kanamycin, primary screen, streptokinase expression inhibitor project, SKKanGAS strain, BacTiter-Glo luminescence | 300,000 tested, 1.3% active | AID 1662, 2009 | 6 h | inhibition, % at 7.5 µM;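 active = mean replicate score, as percent of positive control median, at least 50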;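 note: strain carries kanamycin resistance gene driven by streptokinase promoter and grows in 40 µg/ml kanamycin; loss of luminescence reflects streptokinase promoter inhibition or plain growth inhibition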
NLRP3 yeast inh: NALP3 inflammasome inhibitors in reconstituted yeast, primary screen, luminescence, uHTS; 330,000 tested, 0.39% active; Yeast reconstituted NLRP3/ASC/caspase-1, beta-gal luminescence, 24 h; inhibition, % at 10 µM;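 active = inhibition of 50% or more; inactive = inhibition below 50%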
tim23-1 inh: growth inhibitors of tim23-1 mutant yeast, primary screen, luminescence, uHTS. S. cerevisiae tim23-1 growth, BacTiter-Glo luminescence, 24 h. inhibition, % at 20 µM. 330,000 tested, 1.3% active;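 active = growth inhibition of the mutant yeast at or above 50%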;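 note: temperature-sensitive mutant grown at 25 °C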
TIM10 inh: growth inhibitors of isogenic TIM10 control yeast, primary screen, counter-screen for tim10-1 yeast inhibitor project, luminescence, uHTS | inhibition, % at 10 µM | 330,000 tested, 1.4% active | AID 463195, 2010 | S. cerevisiae TIM10 strain growth, BacTiter-Glo luminescence, 24 h;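 active = inhibition of 40% or more at the single tested concentration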;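 note: wild-type TIM10 isogenic control strain grown at permissive 25 °C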
NALP3 confirm: NALP3 inhibitors retested in yeast, confirmation, luminescence, single concentration; inhibition, % at 10 µM; 1,300 tested, 81% active; yeast expressing human NALP3; shares compounds with NLRP3 yeast inh; AID 435006, 2010; in the data active = inhibition above about 48%
Casp1 ASC ctr: CASP1-PYCARD signaling inhibition in yeast, confirmatory test, counterassay for NLRP3 inhibitor program, one-dose; yeast expressing Caspase-1-ASC, luminescence counter screen; inhibition, % at 10 µM; AID 488784, 2010; shares compounds with NLRP3 yeast inh; 1,000 tested, 66% active
NALP3 retest: NALP3 inhibitors in yeast, repeat test, confirmation, luminescence, single concentration, retest | shares compounds with NLRP3 yeast inh | yeast expressing human NALP3, luminescence read-out | inhibition, % at 10 µM | 1,000 tested, 53% active | AID 488794, 2010
Each line names hits and unclear results; the compound was inactive in the other large screens (follow-up assays come after a bar, where shown). The list is not random: actives were taken first. Their share in the collection is about 4.5%. Cut-off read from the data, not from the text of the source, unless noted: active = inhibition above about 50%; inactive = the rest.

Cc1ccc(-n2c(SCCN)nnc2-c2cccc(C)c2)cc1	NLRP3 yeast inh 77.7 | NALP3 confirm 78.2
CCC(C)NC(=O)c1cn(CC)c2ccc(S(=O)(=O)N3CCCCCC3)cc2c1=O (stereo not given)	none
Cc1ccc(CNC(=O)CC(C)S(=O)(=O)c2ccc3c(c2)NC(=O)CS3)o1 (stereo not given)	none
N#Cc1ccc(C(=O)N(Cc2ccccc2)c2ccccc2)cc1	none
O=C1c2cc([N+](=O)[O-])cc3cc([N+](=O)[O-])cc(c23)C(=O)N1c1ccccn1	none (no result: tim10-1 inh, NLRP3 yeast inh, tim23-1 inh, TIM10 inh)
CC(=O)[C@H]1CCC2C3CC=C4C[C@@H](O)CC[C@]4(C)C3CC[C@@]21C (stereo not given in full)	NLRP3 yeast inh 53.2 (no result: SKKanGAS inh) | NALP3 confirm 63.6
CCOC(=O)Cc1csc(NC(=O)c2ccc(Br)s2)n1	NLRP3 yeast inh 66.9 (no result: PfHsp90 set2) | NALP3 confirm 76.2
Cn1nccc1C(=O)N(CCN1CCCCC1)CC1CCCN(C2CCCC2)C1 (stereo not given)	none
CCCCOc1ccc(C2=CSC3=NCCN23)cc1[N+](=O)[O-]	none
CC(=O)N(/N=C1\Sc2ccccc2C1=O)c1ccccc1C	NLRP3 yeast inh 53.9 (no result: PfHsp90 set2) | NALP3 confirm 48.0 | Casp1 ASC ctr inactive | NALP3 retest inactive
Cc1cccc(NC(=O)Cn2nc(-c3cccs3)ccc2=O)c1C	none
Cc1nc2ccc([N+](=O)[O-])cc2[nH]1	none
N#Cc1c(NCCCO)nc(NCc2ccccc2)c2c1CCN(Cc1ccccc1)C2	none
CC(=O)OCC(=O)[C@H]1CC[C@H]2[C@@H]3CC=C4C[C@@H](O)CC[C@]4(C)[C@H]3CC[C@]12C	NLRP3 yeast inh 65.1 | NALP3 confirm 77.2 | Casp1 ASC ctr 55.5 | NALP3 retest inactive
CC1=NN(C(=O)c2ccc(Br)cc2)C(O)(C(F)(F)OC(F)(F)F)C1 (stereo not given)	NLRP3 yeast inh 50.7 | NALP3 confirm 49.8
CSCc1cc(N(C)c2ccccc2)nc(-c2ccccn2)n1	SKKanGAS inh 75.4, NLRP3 yeast inh 67.1 | NALP3 confirm 71.1 | Casp1 ASC ctr 74.0 | NALP3 retest 81.2
CCCCc1ccc(-c2nc(N)n[nH]2)cc1	NLRP3 yeast inh 54.2 | NALP3 confirm 78.1 | Casp1 ASC ctr 94.7 | NALP3 retest 85.2
O=S(=O)(c1ccccc1)c1cnn(-c2ccccc2)c1-c1ccc(F)cc1	none
CCCOc1ccc(-c2cn3ccccc3n2)cc1	NLRP3 yeast inh 72.4 | NALP3 confirm 56.1 | Casp1 ASC ctr 88.0 | NALP3 retest 76.2
NCCc1nnc(SCc2ccccc2F)o1	NLRP3 yeast inh 62.8 | NALP3 confirm 74.4 | Casp1 ASC ctr 68.5 | NALP3 retest 69.5
Cc1cc(C)n(-c2nc(NCCN(C)C)c3c4c(sc3n2)COC(C)(C)C4)n1	none (no result: PfHsp90 set2)
COc1ccccc1Nc1nc(Cl)c(C=O)s1	none (no result: PfHsp90 set2)
CCN(CC)S(=O)(=O)c1cc(OC)c(Cl)cc1Cl	NLRP3 yeast inh 54.7 | NALP3 confirm 64.4 | Casp1 ASC ctr 52.8 | NALP3 retest 50.0
CCC(C)c1ccccc1NC(=O)c1cc2cccc([N+](=O)[O-])c2[nH]1 (stereo not given)	NLRP3 yeast inh 51.7 (no result: PfHsp90 set2) | NALP3 confirm inactive
C[C@]12C=C[C@H](O)CC1=CCC1C2CC[C@@]2(C)C1CCC21OCCO1 (stereo not given in full)	NLRP3 yeast inh 56.6 (no result: SKKanGAS inh) | NALP3 confirm 70.9
COc1cc(NC(=O)CCc2nnc3ccc(NCc4ccco4)nn23)cc(OC)c1	none
CC1=NN(Cc2ccccc2)C(=O)/C1=C\c1ccc(N(C)C)cc1	none
